# Most compounds without a hit are left out; they make up all but 3.5% or so of the library.
# TMEM16A inh – mouse TMEM16A channel inhibition, primary screen. HEK293 TMEM16A/YFP iodide influx fluorescence, ionomycin. AID 588511. normalized B-score (activity score, 25-100; higher = stronger inhibition) at 10 µM. 310,000 compounds, 1.2% hits. Q8BHY3;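 active means ratio plate-corrected score three or more library SD toward inhibition, starting fluorescence score within five deviations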;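 further: score derived from kinetic fluorescence span divided by baseline fluorescence per well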
# TMEM16A act – mouse TMEM16A channel activation, primary screen | HEK293 TMEM16A/YFP-H148Q/I152L, iodide quench fluorescence; hits give low values | B-score at 10 µM | 340,000 compounds, 0.3% hits;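 active means fluorescence-ratio B-score plate-corrected deviation score at least 3 library SD below zero, with starting fluorescence score within 5 deviations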;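 further: channel opened by trigger with iodide after compound preincubation; score built on the fluorescence ratio of max minus min over baseline; more negative score means more quench and so TMEM16A activation or potentiation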
# KCNK9 block – blocks the human KCNK9 two-pore domain potassium channel; B-score at 10 µM; Q9NPC2; HEK293 KCNK9, FluxOR thallium flux fluorescence; hits give low values; AID 488922; 310,000 compounds, 1.2% hits;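 active means ratio B-score over 3 SD below the library mean, with starting fluorescence within 5 SD of its mean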;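 further: negative B-score means less thallium flux so channel inhibition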
# Target sequence (Q9NPC2 whole entry, looked up, the tested form may be a part): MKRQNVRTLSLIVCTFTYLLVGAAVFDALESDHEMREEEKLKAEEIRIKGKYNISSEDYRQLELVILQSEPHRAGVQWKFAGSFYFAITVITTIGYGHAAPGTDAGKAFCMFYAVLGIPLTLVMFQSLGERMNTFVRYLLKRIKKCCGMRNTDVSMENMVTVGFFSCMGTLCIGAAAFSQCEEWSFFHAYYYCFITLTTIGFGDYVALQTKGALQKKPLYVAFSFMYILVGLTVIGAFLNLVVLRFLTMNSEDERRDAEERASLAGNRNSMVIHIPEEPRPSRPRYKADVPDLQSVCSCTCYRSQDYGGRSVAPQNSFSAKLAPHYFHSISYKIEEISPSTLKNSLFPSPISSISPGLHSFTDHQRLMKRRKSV
# KCNK3 block – human KCNK3 channel inhibition, primary screen; CHO-KCNK3 thallium flux, FluxOR fluorescence; hits give low values; B-score at 10 µM; 340,000 compounds, 0.84% hits;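 active means B-score under library mean minus 4 SD, starting fluorescence ratio at most library mean plus 5 SD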;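 further: more negative B-score means stronger inhibition of thallium flux through KCNK3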
# Kir21 inh – blocks the mouse Kir2.1 inward-rectifier potassium channel. P35561. HEK293-Kir2.1, FluxOR thallium flux fluorescence; hits give low values. B-score at 10 µM. 310,000 compounds, 0.85% hits. AID 1672;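 active means fluorescence ratio B-score at or below minus 3 SD of library scores, with starting-brightness B-score within 2 SD, cut at about -4.2 in these data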;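 further: channel flux triggered by added potassium and thallium sulfate stimulus; B-score of peak minus minimum fluorescence over baseline after thallium stimulus; more negative B-score means stronger Kir2.1 block with less thallium influx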
# Numbers stand for hits; i = inactive; nt = not tested or not shown.
SMILES,TMEM16A inh,TMEM16A act,KCNK9 block,KCNK3 block,Kir21 inh
N#CC1=C(N)NC(SCC(=O)Nc2ccc(Br)cc2)=C(C#N)C12CCCCC2,100,i,i,i,i
CCNC(=O)c1ccc2c(c1)C1C3CCC(C3)C1C(c1ccccc1)N2 (configuration not stated),i,-6.7,i,i,i
CNS(=O)(=O)c1cc(Nc2ncnc3sccc23)ccc1C,i,i,i,i,i
CCn1c(SCC(=O)c2cc(OC)ccc2OC)nnc1C1CC1,i,i,i,i,i
O=C(COc1ccccc1)Nc1nc(-c2cccs2)cs1,i,i,i,i,i
CCCc1nc2ccc(NC(=O)c3cccs3)cc2c(=O)n1Cc1ccc(Cl)cc1,i,i,-6.8,i,i
CC12CCC3c4ccc(O)cc4CCC3C1CCC2=O (configuration not stated),i,i,nt,i,nt
Cc1onc(-c2ccccc2)c1CNS(=O)(=O)c1ccccc1[N+](=O)[O-],i,i,i,i,-6.88
CCOc1ccc(C(=O)NCC(=O)NCCSc2ccc(Br)cc2)cc1OCC,nt,i,nt,-9.8,nt
Cc1ccccc1NC(=O)/C=C1\SC(=O)NC1=O,i,i,i,i,i
Cc1ccc(C)c(OCC(O)CN2CCC(Cc3ccccc3)CC2)c1 (configuration not stated),i,i,i,i,-6.4
Cc1cc(Cl)cc(C)c1OCCNCc1ccccc1,i,i,i,i,i
COC(=O)C1=C(C(=O)OC)[C@@H]2N(Cc3ccccc3)c3ccccc3[C@@]23C[C@@H](C(=O)OC)N(C(=O)C2CCC2)C3=N1,i,nt,-7.69,nt,i
O=C(CNc1ccc(Br)cc1)Nc1cccc(S(=O)(=O)N2CCCC2)c1,nt,i,nt,i,nt
COc1ccc(CCNC(=O)C(C)c2ccc([N+](=O)[O-])cc2)cc1 (configuration not stated),i,i,i,i,-4.5
C/C(Cn1nc([N+](=O)[O-])cc1C)=N\NC(=O)c1ccc(C(C)(C)C)cc1,i,i,i,i,i
CCc1nc(SCC(=O)N2c3ccccc3Sc3ccccc32)c2ccccc2n1,i,i,i,i,i
COc1ccc(NC(=O)CSc2nnc3n2CCCCC3)cc1,i,i,i,i,i
CCCCSc1nnc(-c2ccc(C)cc2)c2ccccc12,i,i,-7.1,i,i
Cc1ccc(NC(=O)C2=C(c3ccccc3)S(=O)(=O)CCS2(=O)=O)cc1,i,i,i,i,-5.7
CCCn1c(COc2ccccc2OC)nc2ccccc21,i,i,i,i,-4.3
Cc1ccc(-c2cc3cccc[n+]3cc2-c2ccc(C)cc2)cc1,i,i,i,i,-12
CC(CCN1C(Nc2ccccc2)=NC[C@@H]1Cc1ccccc1)c1ccccc1 (some centres not stated),i,i,i,i,-7.25
O=C(N/N=C/c1cc([N+](=O)[O-])ccc1O)c1cc(-c2ccccc2)nc2ccccc12,25,i,i,i,i
COc1ccc(NC(=O)NCc2cccnc2)cc1,i,i,i,i,i
SMILES,TMEM16A inh,TMEM16A act,KCNK9 block,KCNK3 block,Kir21 inh
Nn1c(SCC(=O)Nc2cccc(Br)c2)nnc1C1CC1,nt,i,nt,i,nt
COc1ccc(C(=O)Nc2ccc(CN3CCOCC3)cc2)cc1Br,i,i,i,i,-5.26
CC1CN(c2ccc([N+](=O)[O-])c(NCCOc3ccc(Cl)cc3)c2)CC(C)N1 (configuration not stated),i,i,i,i,-8
CCCN1CCN(C(=O)C(C)n2nc(C)c3sc4ccccc4c3c2=O)CC1 (configuration not stated),i,i,i,i,i
CCN(CCCNC(=O)CCc1nc(-c2ccc(OC)cc2)no1)c1cccc(C)c1,100,i,i,i,i
CCCCNC(=S)N(Cc1c(C)noc1C)c1ccccc1,i,i,i,i,-5.4
CCN(CC)Cc1cc2ccccc2c2c1COC2,25,i,i,i,i
O=S(=O)(N/N=C/c1ccc(F)cc1)c1ccccc1,25,i,i,i,i
CN1CCN(CCCc2c3c(cc4c2CCC4)CCC3)CC1,i,i,i,i,-4.4
CC1CC(C)CN(CCCSc2ccccc2)C1 (configuration not stated),i,i,i,i,i
Clc1ccc(CSc2nnnn2-c2ccc3c(c2)OCO3)c(Cl)c1,i,i,-7,i,i
CCN1C=C(Cc2cccs2)C2=C(C1)C(c1cccs1)C(C#N)=C(N)O2 (configuration not stated),i,i,-7.4,-9,i
Cc1ccc([N+](=O)[O-])cc1NC(=O)CN(C1CCCCC1)S(=O)(=O)c1ccc(Cl)cc1,nt,i,-7.66,i,i
O=[N+]([O-])c1ccccc1Nc1cccc(F)c1,nt,i,nt,i,nt
Cc1sc2ncnc(N3CCC(C(=O)NNC(=O)COc4ccc(Br)cc4)CC3)c2c1C,100,i,i,i,i
O=C(COC(=O)CCc1nc2ccccc2c(=O)[nH]1)Nc1ccccc1,nt,i,nt,i,nt
O=C(Nc1nccs1)c1cc(-c2ccccc2)nc2ccccc12,i,i,-6.7,i,i
Cc1cc(Cl)cc(C)c1OCCOCCNCc1ccccc1,i,i,i,i,-12.1
CC(C)CNC(=O)c1ccccc1NC(=O)c1ccc(CSc2ccccc2)cc1,i,i,i,i,i
CN1/C(=C\C(=O)CSc2nnc(NCc3ccccc3)s2)C(C)(C)c2ccccc21,i,i,i,i,-9.7
CCCN(CCC)CCCNC(=O)CC(C(=O)N1CCc2ccccc21)n1ccnc1 (configuration not stated),25,i,i,i,i
CCC(NC(=O)c1oc2ccccc2c1COC)c1ccc(OC)cc1 (configuration not stated),i,i,i,i,-5.7
COC(=O)CCC(=O)OC1(C)C(=O)C=C2C=C(C3CC3)OC=C2C1=O (configuration not stated),i,nt,i,nt,i
C[C@H](NC(=O)c1nc[nH]c1C(=O)N1CCN(C(=O)OC(C)(C)C)CC1)c1ccccc1,nt,-7.2,nt,i,nt
CN(C(=O)CN1CCCCCC1)c1c(N)n(Cc2ccccc2)c(=O)[nH]c1=O,nt,i,nt,i,nt
Cc1ccc(NC(=O)COc2coc(CN3CCN(c4ccccc4)CC3)cc2=O)cc1,i,i,i,i,i
COC(=O)[C@H](CC(C)C)NC(=O)NCCC1=CCCCC1,i,i,i,i,i
COc1cccc(-c2ncc3ccccc3c2COC(=O)c2ccc(C(C)(C)C)cc2)c1,nt,i,nt,i,nt
